# Only some compounds are listed: those with a hit (about 3% of all), similar ones and a draw of the others.
# SNCA viab count: cell viability loss counter-screen | actives 0.12% (n = 150,000) | Potency, µM (series often up to 57.1 µM), inactives show at the highest dose activity change, negative = cytotoxicity, usual class: cytotoxic | AID 1671193 | HEK-293-SNCA-luc viability, GF-AFC fluorescence, 24 h;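 also: potency is read from the fitted curve at half-maximal effect; 0% = DMSO-treated cells and -100% = medium-only wells without cells; nearly all actives have a fitted effect of over 30% in size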
#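 HEK-293-SNCA-luc cells (1500/well) plated 24 h, then exposed 24 h to a dilution series; GF-AFC added 30 min at 37C, fluorescence 405/540 nm; normalised to medium-only and DMSO wells, Hill fit.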
# IP6K1 inh: inhibitors of human IP6K1 | IP6K1 kinase, ADP-Glo luminescence, 2 h; hits give low values | AID 1645851 | Q92551 | actives 0.81% (n = 140,000) | activity change, % (series mostly up to about 58 µM); in the data active = activity change below about -25%; also: % is scaled to controls: 0 for no effect and ±100 for the full control effect
#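 ADP-Glo luminescence measures ADP made by human IP6K1 during a 2 h RT reaction with ATP/IP6 (mix at 1.3 mM/130 uM); top library doses 57.5 and 19.1 uM final.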
# KDM5B inhibitor: KDM5B demethylase inhibition; Q9UGL1; KDM5B demethylase, FDH-coupled NADH fluorescence (FDH is formaldehyde dehydrogenase); Potency, µM (top dose mostly 57.7 µM), actives largely listed as inhibitors; actives 2.6% (n = 220,000); also: potency is read from the fitted curve at half-maximal effect; 0% is about no effect; nearly all actives have a fitted effect of over 70% in size
# Target sequence (Q9UGL1 whole entry, looked up): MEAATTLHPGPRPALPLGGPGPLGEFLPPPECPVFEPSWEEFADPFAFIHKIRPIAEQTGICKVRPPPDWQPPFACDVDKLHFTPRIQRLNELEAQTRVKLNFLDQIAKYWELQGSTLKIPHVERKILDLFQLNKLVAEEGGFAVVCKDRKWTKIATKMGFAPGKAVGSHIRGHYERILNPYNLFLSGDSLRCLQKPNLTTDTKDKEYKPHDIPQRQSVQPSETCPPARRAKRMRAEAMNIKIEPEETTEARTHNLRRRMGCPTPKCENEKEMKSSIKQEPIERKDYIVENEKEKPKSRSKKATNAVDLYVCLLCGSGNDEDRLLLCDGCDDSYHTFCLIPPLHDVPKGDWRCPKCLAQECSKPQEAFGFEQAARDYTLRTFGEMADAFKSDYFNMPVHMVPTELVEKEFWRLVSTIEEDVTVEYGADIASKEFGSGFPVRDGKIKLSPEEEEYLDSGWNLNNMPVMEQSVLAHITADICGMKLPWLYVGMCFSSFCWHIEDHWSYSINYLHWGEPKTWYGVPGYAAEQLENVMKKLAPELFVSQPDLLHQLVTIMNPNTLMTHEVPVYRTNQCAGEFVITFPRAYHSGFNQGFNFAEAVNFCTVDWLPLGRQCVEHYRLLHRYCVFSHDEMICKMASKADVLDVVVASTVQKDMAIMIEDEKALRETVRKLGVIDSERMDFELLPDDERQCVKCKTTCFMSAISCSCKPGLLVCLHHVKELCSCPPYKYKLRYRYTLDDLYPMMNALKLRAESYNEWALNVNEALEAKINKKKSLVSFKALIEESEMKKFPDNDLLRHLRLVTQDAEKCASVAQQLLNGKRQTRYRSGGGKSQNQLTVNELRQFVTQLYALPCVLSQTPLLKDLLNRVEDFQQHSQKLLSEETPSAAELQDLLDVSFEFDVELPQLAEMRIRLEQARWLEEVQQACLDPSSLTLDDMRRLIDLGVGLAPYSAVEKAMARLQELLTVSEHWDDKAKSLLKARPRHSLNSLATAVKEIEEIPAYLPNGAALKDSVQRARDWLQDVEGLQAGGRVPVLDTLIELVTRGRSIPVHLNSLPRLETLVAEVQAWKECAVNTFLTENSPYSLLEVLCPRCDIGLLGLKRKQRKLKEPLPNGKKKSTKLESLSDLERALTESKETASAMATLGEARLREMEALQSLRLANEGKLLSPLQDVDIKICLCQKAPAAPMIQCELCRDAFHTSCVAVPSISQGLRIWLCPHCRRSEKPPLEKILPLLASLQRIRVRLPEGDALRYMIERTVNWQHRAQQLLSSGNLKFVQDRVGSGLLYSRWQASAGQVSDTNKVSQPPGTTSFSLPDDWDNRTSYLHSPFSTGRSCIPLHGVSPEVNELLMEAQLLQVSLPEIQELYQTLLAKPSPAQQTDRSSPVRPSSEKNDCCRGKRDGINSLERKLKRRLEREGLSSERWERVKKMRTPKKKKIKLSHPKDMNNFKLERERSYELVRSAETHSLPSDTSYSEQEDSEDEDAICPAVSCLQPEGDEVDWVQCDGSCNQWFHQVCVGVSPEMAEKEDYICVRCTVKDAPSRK
#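 Inhibition is measured as reduced NADH fluorescence generation from FDH coupling to formaldehyde release. Truncated KDM5BΔAP at 200 nM final acts on H3K4me3 peptide (12.5 µM in substrate mix) in pH 7.5 HEPES buffer with Tween-20, 30 min, room temperature.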
# SNCA expr inhib: reduces expression of the alpha-synuclein gene; actives 0.17% (n = 140,000); HEK-293 SNCA-luciferase knock-in, luminescence, 24 h; Potency, µM (series often up to 57.2 µM), inactives show at the top dose activity change, negative = inhibition, hits mostly inhibitors;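 also: potency is read from the fitted curve at half-maximal effect; plate controls were DMSO cells for no effect and cell-free wells for full effect; nearly all actives have a fitted effect of over 45% in size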
# * = called active by the depositor; i = inactive; ? = inconclusive; . = no result shown; [ ] = remark or other dose. Unless noted, calls follow the shape of the dose curve; as a rule, active = well fitted curve in the direction sought with a large enough effect; inconclusive = small, poorly fitted or top-dose-only effect, or another doubt; inactive = no such curve, though single readings can be large; an effect the other way counts as inactive or inconclusive.
SMILES,SNCA viab count,IP6K1 inh,KDM5B inhibitor,SNCA expr inhib
Cc1ccc(CN2CCC(CNc3cc(C4CC(O)C4)ncn3)CC2)o1 (stereo not given),-1.7%,-5.0,i,14.0%
Fc1ccccc1CN1CCC[C@H]1c1nc(-c2ccnc(N3CCOCC3)c2)no1,-4.8%[87.6 µM],13.3,?,17.8%[87.6 µM]
CC(C)(CC(=O)O)CC(=O)N1C[C@@H]2C[C@H](C1)c1ccc(-c3cccc(C(F)(F)F)c3)c(=O)n1C2,-11.0%,4.5,28.2µM*,-6.0%
Cn1cc(-c2cnc(Nc3ccc(F)c(Cl)c3)c3c2CCO3)cn1,-3.1%[87.6 µM],-9.1,31.6µM*,3.5%[87.6 µM]
Cc1ccc(C)c(N2CCN(C(=O)c3noc(-c4ccc[nH]c4=O)n3)CC2)c1,-2.6%,-3.2,28.2µM*,-7.0%
COc1ccccc1N1CCCc2ncc(C(=O)Nc3cccnc3)cc21,8.7%[87.6 µM],1.3,i,-22.0%[87.6 µM]
Cc1ccccc1-c1cnc2[nH]cc(CC(=O)Nc3ccn(C)n3)c2c1,-9.8%[87.6 µM],-21.3,31.6µM*,-16.1%[87.6 µM]
C#CC[C@H](c1nc2cc(Cl)ccc2c(=O)n1Nc1ccccc1)N(CCCN)C(=O)c1cccc(Cl)c1F,?,12.7,.,.
COc1ccc(-c2ccc3c(c2)C(=O)N2CCN(C(=O)CC(C)(C)C)C[C@@H]2C(=O)N3)cc1,-0.6%[87.6 µM],7.0,28.2µM*,-10.3%[87.6 µM]
Cc1cc(=O)[nH]c(CCNc2nc(-c3ccncc3)nc3c2c(C)nn3C)n1,-0.8%,3.1,20µM*,-8.1%
NC(=O)C1CCN(Cc2nnc3cc(-c4nc(-c5ccccc5)no4)ccn23)CC1,12.9%,10.3,6.31µM*,95.6%
O=C(N[C@H](Cc1ccccc1)C1CC(O)C1)c1cnn(Cc2ccccc2)c1 (stereo not given in full),3.6%,-8.5,i,32.0%
COc1cccc(-c2nc3cnccn3c2NCCC(=O)N2CCN(C(C)C)CC2)c1,?,5.9,28.2µM*,1.6%
COC[C@@H]1CN(c2ncccn2)C[C@H]1C(=O)N1CCc2ccccc21,-18.5%,7.1,?,10.7%
CCOc1ccc(C(=O)N2CCCC3(C2)Nc2cccnc2NC3=NC2CCCC2)cc1 (stereo not given),?,0.0,31.6µM*,-23.7%
COc1ccc(C2C(=O)N(C3CCCCC3)CC(=O)N2CCC2=CCCCC2)cc1 (stereo not given),?,7.4,?,22.4µM*
COc1ccc(-c2ccnc(N[C@H]3CO[C@H]4[C@@H]3OC[C@H]4OCC(N)=O)n2)cc1,0.0%[87.6 µM],0.6,31.6µM*,14.1%[87.6 µM]
O=C(N[C@H]1CO[C@H]2[C@@H]1OC[C@@H]2Nc1nccc(-c2ccc(-c3ccccc3)cc2)n1)c1ccccc1,-23.1%,-1.8,?,-19.0%
COc1ccc(-c2ccnc(N[C@H]3CO[C@H]4[C@@H]3OC[C@@H]4NS(=O)(=O)c3ccc(C)cc3)n2)cc1,-1.8%,-1.7,i,-4.9%
Cc1cc2cccc(-c3nc(C4CCOC4)no3)c2o1 (stereo not given),?,7.5,22.4µM*,?
CC(=O)Nc1ccc(S(=O)(=O)N[C@H]2CO[C@H]3[C@@H]2OC[C@@H]3Nc2nccc(-c3cccs3)n2)cc1,-14.9%,2.4,25.1µM*,-17.7%
CCC(CC)C(=O)NC[C@@H]1C=C(C)[C@H](Cc2nc3ccc(OC)cc3[nH]2)C[C@H]1C(C)C,39.8µM*,4.5,?,?
COc1ccc(Cc2nc3nccc(-c4ccc(F)cc4OC)n3n2)cc1,8.1%,-8.4,17.8µM*,6.9%
Cc1cn2nc(C(=O)NCc3ccc(C(C)C)cc3)cc2c(N2CCSCC2)n1,-1.1%,0.0,14.1µM*,2.4%
Cc1nc2scc(CC(=O)NCC(C)C)n2c(=O)c1-c1cc(C)n(-c2ccc(F)cc2)n1,-3.6%,25.5,?,1.7%
SMILES,SNCA viab count,IP6K1 inh,KDM5B inhibitor,SNCA expr inhib
COc1ccc(C(=O)c2c(N)c(C#N)c3n2CCCC3)cc1,.,.,i,.
O=C(CN1CCN(CC(=O)Nc2ccccc2C(=O)c2ccccc2)CC1)Nc1ccc(F)cc1,.,.,i,.
CCCCCn1nc(C(=O)Nc2ccc3oc(C)nc3c2)c2ccccc2c1=O,.,.,i,.
COc1cccc(CC(=O)N[C@@H]2CN(c3ncccn3)C[C@H]2CO)c1,-5.2%,5.6,25.1µM*,-19.5%
Cn1ncc2c(C(=O)NCc3ccc(F)cc3)cc(C(C)(C)C)nc21,3.8%[12.5 µM],7.3,44.7µM*,-11.2%[87.6 µM]
O=C(N[C@H]1CO[C@H]2[C@@H]1OC[C@@H]2Nc1nccc(-c2cccs2)n1)c1ccc(C(F)(F)F)cc1,-2.6%,-1.5,?,?
COCCn1ccc2c(C3=CCOCC3)nc(-c3cccc(O)c3)cc21,-11.8%[87.6 µM],-0.1,39.8µM*,6.2%[87.6 µM]
O=C(NC1CCCCC1)c1nc2sccn2c1-c1ccc(C(F)(F)F)cc1,-9.8%,13.4,.,-2.0%
Cc1ccc(C(=O)N2CCC(n3cc(-c4nc(-c5ccccc5)no4)nn3)CC2)s1,-3.0%,4.0,i,23.7%
Cc1cc(C)cc(-c2ccc(CN3CCCC(NC(=O)Nc4ccccc4)C3)cc2)c1 (stereo not given),-6.8%,-2.5,.,?
COCCCNC(=O)c1nc(-c2ccc3[nH]ccc3c2)no1,.,.,i,.
Cc1ccc(S(=O)(=O)NCCO)cc1,.,.,i,.
COc1ccc(-c2ccc3c(c2)C(=O)N2CCN(C(=O)NC4CCCCC4)C[C@@H]2C(=O)N3)cc1,0.5%,2.4,?,18.2%
COc1ncccc1-c1cnc2[nH]cc(CC(=O)NC(C)C)c2c1,-5.6%[87.6 µM],7.6,31.6µM*,1.6%[87.6 µM]
Cc1nc(Nc2n[nH]c3c2CN(C(=O)NC(CN(C)C)c2ccccc2)C3(C)C)c2sccc2n1 (stereo not given),7.52µM*,-5.3,.,.
O=c1ncn(Cc2ccccc2)c2ccc(-c3ccc(F)cc3F)nc12,7.9%[87.6 µM],15.7,28.2µM*,57.9%[87.6 µM]
CCCN1CCCC12Cc1ccccc1CN(C(=O)C(C)C)C2 (stereo not given),-3.4%,-10.1,?,-5.6%
CCc1noc(-c2cccn3c(CNC(=O)c4ccccc4Cl)nnc23)n1,4.1%,0.8,28.2µM*,-1.8%
COc1ccc(CNC(=O)C2CCCN(c3nccc(Nc4ccc(OC)cc4)n3)C2)cc1 (stereo not given),?,-0.7,.,?
CC(C)(C)CC(=O)N1CCN2C(=O)c3cc(-c4ccccc4)ccc3NC(=O)[C@H]2C1,-3.7%[87.6 µM],2.3,31.6µM*,-24.6%[87.6 µM]
O=C(c1ccc(F)cc1)N1CCc2nc(C3CC3)nc(-c3ccc(O)cc3)c2C1,-2.2%,-4.9,.,-16.8%
COCCN(C)C(=O)c1nc2nc(-c3ccccc3)c(Cl)cc2n1C,1.9%[87.6 µM],-1.4,?,2.6%[87.6 µM]
CCOC(=O)C(Cc1ccc(C(F)(F)F)cc1)(NC(C)=O)C(=O)OCC,.,.,i,.
COCCOC1CN(C2CCN(C(=O)c3cccc4[nH]ccc34)CC2)C12CCCCC2 (stereo not given),7.5%,0.0,22.4µM*,20.5%
CNC(=O)c1cc(C)nc2onc(C3CCN(C(=O)c4ccc(Cl)nc4)C3)c12 (stereo not given),.,-2.4,.,.
O=C(NCCO)c1ccc(-c2ncc3cnc(C4=CCOCC4)cn23)cc1,1.8%[87.6 µM],-13.7,31.6µM*,5.7%[87.6 µM]
COc1cccc(Nc2ncc(-c3cccc(N(C)C)c3)c3c2OCC3)c1,-2.4%[87.6 µM],5.3,22.4µM*,20.6%[87.6 µM]
CC(C)CNC(=O)c1ccc2nnc(-c3ccc(OC(F)(F)F)cc3)n2c1,-4.2%,-5.7,.,11.2%
COc1cc(Cl)ccc1C(=O)N[C@@H]1CN(c2ncccn2)C[C@H]1CN(C)C,-6.2%,11.3,28.2µM*,12.0%

# Screening results: PubChem BioAssay, National Center for Advancing Translational Sciences (NCATS)
